Compound activity from PubChem.
MazEF act = MazEF (E. coli) toxin RNase activation; activation, % at 20 µM; actives 0.32% (n = 350,000); FAM/BHQ RNA-DNA oligo cleavage fluorescence, 5 h; P0AE70; in the data active means activation above about 50%
Target sequence (P0AE70 whole entry, looked up): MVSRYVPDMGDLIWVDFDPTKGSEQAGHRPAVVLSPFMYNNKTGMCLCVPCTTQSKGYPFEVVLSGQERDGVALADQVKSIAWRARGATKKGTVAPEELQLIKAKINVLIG
Mtb BioA inh = blocks M. tuberculosis BioA enzyme activity. purified M. tuberculosis BioA enzyme, plate reader. inhibition, % at 9.99 µM. actives 0.096% (n = 360,000). AID 602481; in the data active means inhibition above about 40%; inconclusive means no clear call, values can overlap the other calls
TcdB GH inh = blocks C. difficile toxin B glycohydrolase activity. inhibition, % at 9.99 µM. AID 652162. P18177. TcdB glycohydrolase enzymatic assay, plate reader. actives 0.24% (n = 350,000); in the data active means inhibition above about 10%
FadD28 FP inh = inhibitors of Mycobacterium tuberculosis FadD28 bisubstrate binding. FadD28 bisubstrate probe binding, fluorescence polarization. inhibition, % at 12.5 µM. actives 0.22% (n = 360,000); in the data active means inhibition above about 8.5%, passing the limit was not always enough; inconclusive means no clear call, values can overlap the other calls
DUSP3 inh = blocks human VHR1 dual specificity phosphatase | recombinant VHR phosphatase, pNPP absorbance | inhibition, % at 13.3 µM | actives 0.52% (n = 290,000) | AID 1654; in the data active means inhibition above about 50%
Target sequence (P51452 whole entry, looked up): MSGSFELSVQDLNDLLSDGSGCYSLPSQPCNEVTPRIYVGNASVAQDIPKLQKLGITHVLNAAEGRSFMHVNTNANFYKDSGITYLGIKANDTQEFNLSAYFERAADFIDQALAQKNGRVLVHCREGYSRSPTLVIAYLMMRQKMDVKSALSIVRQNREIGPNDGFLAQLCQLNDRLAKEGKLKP
Y pestis TopoI = blocks Yersinia pestis topoisomerase I activity. Y. pestis Topo-I cleavage product accumulation, plate reader. activity, % at 10 µM. actives 0.064% (n = 360,000). AID 504884; in the data active means activity above about 50%, passing the limit was not always enough; inconclusive means no clear call, values can overlap the other calls
Numbers without * were called inactive; ? = inconclusive; . = not tested or not shown; + = active, no number. A selection: hits, their analogues and other compounds. The true share with any hit is near 1%.

SMILES	MazEF act	Mtb BioA inh	TcdB GH inh	FadD28 FP inh	DUSP3 inh	Y pestis TopoI
COc1cc(OC)c(-c2cc(C(=O)O)ccc2OC)c(OC)c1	+	4	-2	-4	0	-4
COc1cccc(S(=O)(=O)Nc2ccc3c(c2)[C@@H]2C[C@@H](CC(=O)NCc4ccccc4F)O[C@H](CO)[C@@H]2O3)c1	.	-1	0	.	.	.
O=C(O)CCNc1cc(N2CCN(C(=O)c3ccco3)CC2)c2noc3c2c1C(=O)c1ccccc1-3	-20	-108	1	22*	26	20
CCOc1cc(C2C(C#N)=C(N)OC(C)=C2C(C)=O)c(Br)c(Br)c1OC(C)C (stereo not given)	-9	1	.	-3	18	1
COC(=O)C(C(=O)OC)C(CC(=O)c1ccc(Br)cc1)c1ccccc1 (stereo not given)	8	-1	14*	-3	.	33
CC(C)NC(=O)Nc1ccc2c(c1)CC(=O)N([C@@H](C)CO)C[C@@H](C)[C@@H](CN(C)C(=O)NC(C)C)O2	.	-1	0	.	.	.
Cc1[nH]n(-c2ccccc2)c(=O)c1/C=N/N1C(=O)c2ccc3c4c(ccc(c24)C1=O)CC3	-7	-1	.	-3	51*	-2
COc1ccc(N2CCN(C(=O)Cc3cccs3)CC2)cc1	1	3	2	-2	11	-6
C[C@@H]1CN([C@@H](C)CO)C(=O)c2cccc(NC(=O)NC3CCCCC3)c2O[C@H]1CN(C)Cc1ccc(C(F)(F)F)cc1	.	-3	1	.	.	.
CCn1nc(C)cc1C(=O)N1CCCC(C(=O)c2ccc(Oc3ccccc3)cc2)C1 (stereo not given)	-12	2	1	-2	57*	23
O=C(O)c1ccc2c(c1)C1C(Cl)C(Sc3ccccc3[N+](=O)[O-])CC1C(c1cccc([N+](=O)[O-])c1)N2 (stereo not given)	0	17	.	43*	24	-4
CC1(C)c2ccccc2N2CC(=O)NC21/C=C/c1ccco1 (stereo not given)	8	-1	.	-2	10	7
O=C(NCC1CCCCC1)[C@@H]1[C@@H](CO)[C@@H]2Cn3c(ccc(-c4ccccc4F)c3=O)[C@H]1N2	.	0	-9	.	.	.
CCC(=O)N1CC2(C1)[C@@H](c1ccc(-c3cccc(OC)c3)cc1)[C@@H](CO)N2C(C)=O	.	.	1	.	.	.
O=C(C[C@H]1CC[C@H]2[C@@H](COC[C@@H](O)CN2C(=O)c2ccccn2)O1)NC1CCC1	.	-2	8	.	.	.
Clc1ccc(/C=N/Nc2ncnc3nc[nH]c23)cc1	13	2	2	-6	21	0
COc1ccc(-c2nc(C#N)c(NCc3cccnc3)o2)cc1OC	1	13	.	-2	23	3
CCC(=O)N1CC2(C1)CN(C(=O)CN1CCOCC1)[C@H](CO)c1c2c2ccc(OC)cc2n1C	.	.	0	.	.	.
Cc1ccc2sc(-c3ccc(NC(=O)CCN4C(=O)c5ccccc5C4=O)cc3)nc2c1	.	.	1	.	54*	.
O=C(O)CC/C(=C\c1ccc(Cl)c([N+](=O)[O-])c1)c1nc2ccccc2s1	-2	.	7	-3	-2	1
N#CC(C#N)=C(N)/C(C#N)=C/c1cc(O)c(O)c(O)c1	-43	2	-8	13*	.	-9
CCCCCCNC(=O)C(C#N)c1nc2ccccc2nc1N1CCOCC1 (stereo not given)	577*	-3	.	-2	28	-1
Cc1onc(-c2ccccc2Cl)c1C(=O)Nc1ccc2c(c1)OCO2	1	-1	.	-1	51*	-3
COc1ccc2c3c(n(C)c2c1)[C@H](CO)N(C(=O)CN1CCOCC1)CC31CCN(C(C)=O)CC1	.	.	-4	.	.	.
OC[C@H]1[C@H](c2ccc(-c3ccccc3)cc2)[C@@H]2CN(CCC(F)(F)F)CCCCN12	.	0	1	.	.	.
SMILES	MazEF act	Mtb BioA inh	TcdB GH inh	FadD28 FP inh	DUSP3 inh	Y pestis TopoI
CC(=O)c1cn(CCCCCCCn2cc(C(C)=O)c(=O)[nH]c2=O)c(=O)[nH]c1=O	-5	.	-1	-3	-3	4
Cc1ccccc1-c1ccc([C@H]2[C@@H](CO)N3C(=O)CN(C(=O)Nc4ccc(F)cc4)C[C@@H]23)cc1	.	.	-1	.	.	.
CCc1cccc2c(C(=O)CN3C(=O)C(=O)N(C4CCCC4)C3=O)c[nH]c12	1	.	2	14*	.	-19
CN(C)CC(=O)Nc1ccc2c(c1)[C@H]1C[C@H](CC(=O)NCc3ccc(Cl)cc3)O[C@H](CO)[C@H]1O2	.	0	1	.	.	.
CNC(=S)N(CCc1c(C)[nH]c2ccc(OC)cc12)Cc1ccco1	-9	-1	1	-1	57*	-13
CCOc1ccc(NC(=O)CNC(=O)c2nn(-c3ccc(OC)cc3)c(=O)c3ccccc23)cc1	73*	-2	0	-3	12	0
COc1ccccc1C#Cc1ccc2c(c1)O[C@@H](CN(C)Cc1ccccc1)[C@@H](C)CN([C@H](C)CO)S2(=O)=O	.	-1	-1	.	.	.
CCOc1ccc(N2CC(C(=O)Nc3ccc(S(=O)(=O)N4CCCC4)cc3)CC2=O)cc1 (stereo not given)	9	1	1	-2	55*	28
